Experimental data as given in the supplement of paper PMC10849652.
Targets with a hit are over-represented here; the source holds about 8,800 in all. About 0.5% of all pairs of compound and target were hits. Unmarked numbers belong to inactive results.

Tests used:
Experiment in all cases: log2 fold change, soluble protein after heating vs DMSO (PISA); higher = thermal stabilisation; K562 lysate, 10 uM; active = over 0.2 and 3.5 SD of the protein, either way, in both replicates (recomputed)
[1] = compound: CS(=O)(=O)CCNCc1ccc(-c2ccc3ncnc(Nc4ccc(OCc5cccc(F)c5)c(Cl)c4)c3c2)o1 [lapatinib]
Procedure, shortened: (§1)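 Values give the log-two fold change in thermal stability against solvent controls, from duplicates. Crude K562 extract at 1 mg/mL protein, made by dounce homogenisation in PBS pH 7.4 with 1 mM MgCl2, was treated with 10 μM compound for 30 min. After 3 min heating across 48°C-58°C, aliquots were pooled, adjusted to 0.5% NP-40 at 4°C and centrifuged at 21,000xg for 90 min. The supernatant was measured by TMTpro 16plex LC-MS/MS with channel sums equalised.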

[2] = compound: CS(=O)(=O)N1CCN(Cc2cc3nc(-c4cccc5[nH]ncc45)nc(N4CCOCC4)c3s2)CC1 [pictilisib]
Procedure, shortened: as §1

[3] = compound: C[C@@H](Oc1cc(-c2cnn(C3CCNCC3)c2)cnc1N)c1c(Cl)ccc(F)c1Cl [crizotinib]
Procedure, shortened: as §1

[4] = compound: C[C@H](C1=CC=C(C=C1)C(=O)NC2=C3C=CNC3=NC=C2)N
Procedure, shortened: as §1

[5] = compound: C[C@H](Nc1ncnc2nc[nH]c12)c1cc2cccc(Cl)c2c(=O)n1-c1ccccc1 [duvelisib]
Procedure, shortened: as §1

[6] = compound: Cc1cc(Nc2cc(CN3CCOCC3)c3nc(C)c(Cc4ccc(Cl)cc4F)n3n2)n[nH]1 [gandotinib]
Procedure, shortened: as §1

[7] = compound: Cc1ccc(-n2nc(C(C)(C)C)cc2NC(=O)Nc2ccc(OCCN3CCOCC3)c3ccccc23)cc1 [doramapimod]
Procedure, shortened: as §1

[8] = compound: Cc1ccc(NC(=O)c2ccc(CN3CC[C@H](N(C)C)C3)c(C(F)(F)F)c2)cc1Nc1nccc(-c2cncnc2)n1 [bafetinib]
Procedure, shortened: as §1

[9] = compound: Cc1cccc(CC(=O)N2CCc3c2ccc(-c2cn(C)c4ncnc(N)c24)c3F)n1
Procedure, shortened: as §1

[10] = compound: Cc1cc(Nc2cc(N3CCN(C)CC3)nc(Sc3ccc(NC(=O)C4CC4)cc3)n2)n[nH]1 [tozasertib]
Procedure, shortened: as §1

Sequence of UniProt P04792 (P04792 whole entry, looked up): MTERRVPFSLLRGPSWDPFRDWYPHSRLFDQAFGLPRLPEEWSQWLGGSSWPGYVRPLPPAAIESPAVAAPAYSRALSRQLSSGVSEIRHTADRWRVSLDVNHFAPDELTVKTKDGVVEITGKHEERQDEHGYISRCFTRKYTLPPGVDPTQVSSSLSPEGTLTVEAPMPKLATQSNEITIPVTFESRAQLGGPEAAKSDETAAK
Sequence of UniProt Q9Y287 (Q9Y287 whole entry, looked up): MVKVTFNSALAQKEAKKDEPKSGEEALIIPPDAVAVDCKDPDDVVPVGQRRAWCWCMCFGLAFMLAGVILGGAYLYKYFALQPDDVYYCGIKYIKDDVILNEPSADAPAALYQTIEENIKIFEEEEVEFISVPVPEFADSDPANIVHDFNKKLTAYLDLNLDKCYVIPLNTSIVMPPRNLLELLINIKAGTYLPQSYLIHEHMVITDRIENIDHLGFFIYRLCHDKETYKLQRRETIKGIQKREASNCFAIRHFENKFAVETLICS
Sequence of UniProt P15104 (P15104 whole entry, looked up): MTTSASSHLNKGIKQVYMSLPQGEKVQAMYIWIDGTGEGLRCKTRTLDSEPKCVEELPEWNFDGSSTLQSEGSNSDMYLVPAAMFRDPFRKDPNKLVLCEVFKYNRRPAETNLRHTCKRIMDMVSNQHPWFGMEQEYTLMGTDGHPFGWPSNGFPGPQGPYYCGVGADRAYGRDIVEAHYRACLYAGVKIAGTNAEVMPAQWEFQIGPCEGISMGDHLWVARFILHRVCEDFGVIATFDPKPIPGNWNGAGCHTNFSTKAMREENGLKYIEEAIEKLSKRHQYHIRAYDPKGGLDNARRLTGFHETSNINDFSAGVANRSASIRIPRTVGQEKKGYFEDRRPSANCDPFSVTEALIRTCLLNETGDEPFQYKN
Sequence of UniProt Q99795 (Q99795 whole entry, looked up): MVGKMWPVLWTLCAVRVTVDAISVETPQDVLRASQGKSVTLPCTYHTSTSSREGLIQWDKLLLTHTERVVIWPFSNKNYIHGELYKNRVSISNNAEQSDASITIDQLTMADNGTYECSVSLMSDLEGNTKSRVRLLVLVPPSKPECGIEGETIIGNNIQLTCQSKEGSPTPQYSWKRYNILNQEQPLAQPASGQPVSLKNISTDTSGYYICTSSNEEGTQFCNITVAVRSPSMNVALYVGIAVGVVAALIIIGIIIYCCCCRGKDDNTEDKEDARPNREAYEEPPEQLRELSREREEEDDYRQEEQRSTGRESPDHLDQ
Sequence of UniProt P42858 (P42858 whole entry, looked up): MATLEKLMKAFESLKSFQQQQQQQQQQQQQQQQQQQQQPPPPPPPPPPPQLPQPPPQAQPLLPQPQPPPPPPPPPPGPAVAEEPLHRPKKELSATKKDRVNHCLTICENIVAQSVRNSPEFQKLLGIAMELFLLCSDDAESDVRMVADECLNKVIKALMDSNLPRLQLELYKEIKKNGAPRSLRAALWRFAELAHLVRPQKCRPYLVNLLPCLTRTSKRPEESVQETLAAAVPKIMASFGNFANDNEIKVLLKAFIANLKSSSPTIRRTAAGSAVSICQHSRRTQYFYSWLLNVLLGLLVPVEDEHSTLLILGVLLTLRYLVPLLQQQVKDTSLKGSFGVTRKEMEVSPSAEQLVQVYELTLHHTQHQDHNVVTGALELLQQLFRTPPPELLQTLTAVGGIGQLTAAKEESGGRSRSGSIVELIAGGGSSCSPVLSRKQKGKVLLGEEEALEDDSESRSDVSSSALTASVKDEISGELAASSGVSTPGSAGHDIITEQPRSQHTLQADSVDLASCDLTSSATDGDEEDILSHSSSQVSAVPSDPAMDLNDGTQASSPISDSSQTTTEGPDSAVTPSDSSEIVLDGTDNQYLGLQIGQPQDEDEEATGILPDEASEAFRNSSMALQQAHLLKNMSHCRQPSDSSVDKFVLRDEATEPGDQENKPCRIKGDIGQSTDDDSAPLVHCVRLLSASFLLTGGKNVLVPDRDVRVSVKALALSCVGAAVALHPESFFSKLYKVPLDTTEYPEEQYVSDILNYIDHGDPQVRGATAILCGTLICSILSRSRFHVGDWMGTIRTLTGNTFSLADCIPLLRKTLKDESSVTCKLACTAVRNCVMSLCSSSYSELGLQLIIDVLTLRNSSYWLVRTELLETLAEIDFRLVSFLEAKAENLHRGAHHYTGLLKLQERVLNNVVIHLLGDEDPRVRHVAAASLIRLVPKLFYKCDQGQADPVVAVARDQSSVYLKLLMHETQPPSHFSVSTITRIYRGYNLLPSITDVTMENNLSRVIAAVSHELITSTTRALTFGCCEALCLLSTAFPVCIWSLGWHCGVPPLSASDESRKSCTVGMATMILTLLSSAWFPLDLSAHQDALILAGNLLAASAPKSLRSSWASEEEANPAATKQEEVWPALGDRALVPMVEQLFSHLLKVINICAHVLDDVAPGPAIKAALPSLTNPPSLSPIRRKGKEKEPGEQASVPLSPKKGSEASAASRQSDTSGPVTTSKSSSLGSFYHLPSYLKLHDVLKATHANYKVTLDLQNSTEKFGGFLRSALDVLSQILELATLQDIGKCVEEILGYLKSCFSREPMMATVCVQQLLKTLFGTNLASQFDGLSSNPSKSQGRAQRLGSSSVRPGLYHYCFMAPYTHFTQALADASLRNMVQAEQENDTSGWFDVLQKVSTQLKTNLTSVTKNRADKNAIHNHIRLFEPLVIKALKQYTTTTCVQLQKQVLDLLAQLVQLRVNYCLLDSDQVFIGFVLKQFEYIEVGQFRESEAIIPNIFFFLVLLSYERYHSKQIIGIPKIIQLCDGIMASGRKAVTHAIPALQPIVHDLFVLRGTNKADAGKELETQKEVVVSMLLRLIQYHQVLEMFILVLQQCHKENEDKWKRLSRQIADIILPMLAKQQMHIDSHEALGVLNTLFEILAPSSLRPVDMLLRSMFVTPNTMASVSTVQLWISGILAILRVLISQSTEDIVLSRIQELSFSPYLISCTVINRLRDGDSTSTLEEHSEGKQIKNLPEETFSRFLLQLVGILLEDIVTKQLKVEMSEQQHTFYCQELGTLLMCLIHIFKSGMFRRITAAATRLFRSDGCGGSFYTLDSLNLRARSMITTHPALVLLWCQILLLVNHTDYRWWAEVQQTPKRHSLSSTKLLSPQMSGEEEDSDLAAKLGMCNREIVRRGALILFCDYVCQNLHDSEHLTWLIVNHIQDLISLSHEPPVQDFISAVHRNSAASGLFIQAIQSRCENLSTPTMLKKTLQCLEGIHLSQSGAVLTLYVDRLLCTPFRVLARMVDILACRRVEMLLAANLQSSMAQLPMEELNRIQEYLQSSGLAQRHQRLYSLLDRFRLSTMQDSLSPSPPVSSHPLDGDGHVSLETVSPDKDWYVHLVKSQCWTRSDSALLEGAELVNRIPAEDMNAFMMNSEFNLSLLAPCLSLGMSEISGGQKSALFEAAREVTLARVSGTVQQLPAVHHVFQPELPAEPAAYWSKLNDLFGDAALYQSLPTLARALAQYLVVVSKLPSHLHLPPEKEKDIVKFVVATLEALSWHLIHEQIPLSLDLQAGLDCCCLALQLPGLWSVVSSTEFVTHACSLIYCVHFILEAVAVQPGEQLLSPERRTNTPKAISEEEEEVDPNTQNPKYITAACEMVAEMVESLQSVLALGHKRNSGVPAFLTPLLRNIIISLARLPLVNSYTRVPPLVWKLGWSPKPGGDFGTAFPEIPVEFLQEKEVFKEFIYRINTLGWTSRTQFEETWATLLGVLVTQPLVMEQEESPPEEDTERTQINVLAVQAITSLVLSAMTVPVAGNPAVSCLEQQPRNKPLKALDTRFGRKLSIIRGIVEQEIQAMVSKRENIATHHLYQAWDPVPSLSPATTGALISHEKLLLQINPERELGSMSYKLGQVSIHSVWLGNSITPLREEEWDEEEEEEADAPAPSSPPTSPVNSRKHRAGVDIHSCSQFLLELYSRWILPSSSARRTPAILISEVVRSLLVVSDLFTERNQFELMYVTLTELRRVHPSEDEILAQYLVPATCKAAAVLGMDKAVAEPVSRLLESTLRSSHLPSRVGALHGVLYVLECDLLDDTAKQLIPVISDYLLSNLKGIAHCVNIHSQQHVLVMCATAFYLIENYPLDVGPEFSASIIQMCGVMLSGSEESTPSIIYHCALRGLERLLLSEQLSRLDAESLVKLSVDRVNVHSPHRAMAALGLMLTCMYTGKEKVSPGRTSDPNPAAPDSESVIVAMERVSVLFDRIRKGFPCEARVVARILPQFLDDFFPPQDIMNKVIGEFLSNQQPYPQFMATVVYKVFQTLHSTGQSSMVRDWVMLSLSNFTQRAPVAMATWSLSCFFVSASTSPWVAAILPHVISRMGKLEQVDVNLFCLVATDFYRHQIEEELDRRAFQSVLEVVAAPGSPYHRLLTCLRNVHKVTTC
Sequence of UniProt P52272 (P52272 whole entry, looked up): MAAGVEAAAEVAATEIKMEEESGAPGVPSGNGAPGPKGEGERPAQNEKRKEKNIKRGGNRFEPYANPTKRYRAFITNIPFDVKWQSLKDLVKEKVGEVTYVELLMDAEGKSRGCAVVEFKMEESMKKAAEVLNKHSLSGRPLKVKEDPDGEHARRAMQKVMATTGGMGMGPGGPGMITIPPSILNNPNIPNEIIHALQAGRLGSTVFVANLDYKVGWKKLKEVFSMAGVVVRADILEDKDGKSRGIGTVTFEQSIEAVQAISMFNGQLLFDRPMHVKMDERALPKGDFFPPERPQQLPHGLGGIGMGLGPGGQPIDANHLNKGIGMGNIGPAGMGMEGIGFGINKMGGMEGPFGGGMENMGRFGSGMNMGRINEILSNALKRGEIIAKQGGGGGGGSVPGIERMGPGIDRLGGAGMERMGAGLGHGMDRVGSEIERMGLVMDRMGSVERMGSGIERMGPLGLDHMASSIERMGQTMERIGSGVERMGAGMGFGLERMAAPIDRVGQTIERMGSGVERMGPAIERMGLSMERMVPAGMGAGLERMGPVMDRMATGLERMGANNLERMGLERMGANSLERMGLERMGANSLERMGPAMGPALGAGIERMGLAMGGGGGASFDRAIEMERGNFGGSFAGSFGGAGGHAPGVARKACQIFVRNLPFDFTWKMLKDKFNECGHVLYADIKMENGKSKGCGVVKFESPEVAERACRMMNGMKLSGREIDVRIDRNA

Target | log2 fold change [1] | log2 fold change [2] | log2 fold change [3] | log2 fold change [4] | log2 fold change [5] | log2 fold change [6] | log2 fold change [7] | log2 fold change [8] | log2 fold change [9] | log2 fold change [10]
IGFBP4 (UniProt P22692) | -0.007 | 0.015 | -0.042 | 0 | -0.029 | 0.019 | 0.014 | -0.149 | 0.095 | –
ISL2 (UniProt Q96A47) | – | 0 | 0.001 | 0.609 (active) | 0.006 | -0.104 | -0.074 | -0.055 | -0.096 | –
GNB1 (UniProt P62873) | 0.054 | -0.022 | -0.106 | -0.114 | 0.003 | 0.04 | 0.079 | 0.123 | 0.04 | -0.023
ITGB1BP2 (UniProt Q9UKP3) | – | – | – | -0.18 | -0.005 | 0.86 (active) | – | – | 0.548 | -0.259
HSPB1 (UniProt P04792) | -0.017 | -0.013 | 0.036 | 0.008 | 0.014 | -0.018 | -0.31 (active) | -0.031 | -0.021 | -0.017
HMGN5 (UniProt Q5JSK9) | -0.04 | 0.017 | – | – | – | – | – | -0.04 | – | 0.074
JAK3 (UniProt P52333) | -0.002 | 0.01 | 0.051 | 0.418 | – | -0.526 | -0.081 | 0.14 | -0.612 (active) | –
KATNBL1 (UniProt Q9H079) | -0.013 | – | -0.066 | 0.05 | 0.164 | -0.021 | -0.069 | – | 0.01 | 0.169
ITPR2 (UniProt Q14571) | -0.571 | – | – | – | -0.004 | – | – | – | – | –
GMPS (UniProt P49915) | -0.008 | -0.014 | 0.007 | 0.115 | 0.006 | -0.071 | -0.036 | -0.012 | -0.032 | -0.001
HNRNPD (UniProt D6RF44) | – | – | -0.086 | – | – | – | 0 | – | – | –
HNRNPLL (UniProt Q8WVV9) | 0.017 | -0.026 | -0.038 | -0.01 | -0.016 | -0.031 | 0.01 | -0.031 | 0.027 | 0
ITPRIP (UniProt Q8IWB1) | – | – | – | – | 0.179 | – | – | – | – | –
GSTM2 (UniProt P28161) | -0.024 | -0.011 | – | 0.121 | -0.067 | -0.042 | – | -0.011 | -0.079 | 0.02
HNRNPUL1 (UniProt M0R247) | – | 0.038 | – | 0.014 | – | -0.014 | – | 0.008 | 0.034 | –
HYDIN (UniProt Q4G0P3) | 0.037 | – | – | – | 0.179 | – | – | – | – | 0.041
H3-3A (UniProt P84243) | 0.028 | -0.018 | 0.046 | 0 | – | 0.016 | -0.062 | -0.049 | 0.03 | -0.083

Target | log2 fold change [1] | log2 fold change [2] | log2 fold change [3] | log2 fold change [4] | log2 fold change [5] | log2 fold change [6] | log2 fold change [7] | log2 fold change [8] | log2 fold change [9] | log2 fold change [10]
GTPBP6 (UniProt O43824) | – | – | – | 0.149 | -0.003 | 0.156 | – | – | -0.023 | 0.023
IRS2 (UniProt Q9Y4H2) | -0.128 | 0.023 | -0.186 | -0.578 (active) | 0 | 0.296 | 0.019 | 0.031 | 0.307 | –
ITM2B (UniProt Q9Y287) | – | -0.087 | 0.005 | -0.061 | 0.033 | -0.037 | 0.007 | -0.032 | 0.138 | –
HNRNPM (UniProt M0QZM1) | – | 0.076 | -0.07 | – | -0.06 | – | -0.017 | -0.243 | – | 0.075
HNRNPL (UniProt P14866) | 0.005 | -0.02 | -0.042 | 0.018 | 0.03 | -0.081 | -0.018 | 0.004 | -0.016 | -0.011
HTT (UniProt P42858) | – | -0.028 | -0.042 | -0.012 | -0.016 | -0.124 | 0.006 | -0.112 | 0.094 | 0.002
GYPA, A0A2R8Y7F9 | – | -0.033 | – | -0.562 | – | 0.202 | – | -0.029 | 0.17 | –
GORASP1 (UniProt Q9BQQ3) | -0.031 | – | 0.015 | -0.103 | -0.018 | 0.002 | 0.015 | – | -0.028 | -0.087
HNRNPL, A0A3B3ITJ4 | -0.011 | -0.002 | – | – | – | – | – | -0.083 | – | –
HNRNPM (UniProt P52272) | -0.001 | 0.063 | 0.025 | -0.011 | -0.022 | 0.02 | -0.113 | -0.029 | 0.053 | -0.019
GLUL (UniProt P15104) | 0.04 | 0.015 | 0.066 | 0.213 (active) | 0.019 | -0.093 | 0.014 | 0.013 | -0.147 | -0.026
KBTBD2 (UniProt Q8IY47) | -0.036 | -0.019 | -0.073 | -0.139 | -0.01 | 0.124 | -0.005 | -0.07 | 0.138 | -0.056
HECW2 (UniProt Q9P2P5) | – | – | -0.075 | – | -0.088 | – | 0.24 | – | – | 0.165
HOMER3 (UniProt Q9NSC5) | 0.091 | 0.42 (active) | 0.021 | 0.048 | – | 0.061 | 0.016 | 0.234 | -0.072 | –
GPA33 (UniProt Q99795) | -0.064 | 0.059 | – | -0.584 (active) | 0.154 | 0.567 (active) | – | -0.051 | 0.554 | -0.015
GPLD1 (UniProt P80108) | – | – | -0.108 | – | -0.049 | – | 0.081 | – | – | –
HMGA1 isoform 2 (UniProt P17096) | -0.005 | – | 0.125 | 0.731 (active) | -0.011 | -0.26 | -0.274 | – | -0.491 | –
